# Results filed as inconclusive are left out. Calls of active or inactive are those of the source. How the source made its calls: active means hit-call score of the fitted dose curve at least 0.9, where 1 is the maximum; inconclusive means response in the unintended direction; inactive means score below 0.9.
# Tests used:
# [1] = target: human CYP2C9, CYP2C9 (gene 1559) (UniProt P11712); assay: NVS_ADME_hCYP2C9: NovaScreen (NVS) CYP450-related Enzyme Activity (ADME) Assay for human CYP2C9 (AID 2283108)
# human CYP2C9, CYP2C9 (gene 1559), sequence (P11712 whole entry, looked up): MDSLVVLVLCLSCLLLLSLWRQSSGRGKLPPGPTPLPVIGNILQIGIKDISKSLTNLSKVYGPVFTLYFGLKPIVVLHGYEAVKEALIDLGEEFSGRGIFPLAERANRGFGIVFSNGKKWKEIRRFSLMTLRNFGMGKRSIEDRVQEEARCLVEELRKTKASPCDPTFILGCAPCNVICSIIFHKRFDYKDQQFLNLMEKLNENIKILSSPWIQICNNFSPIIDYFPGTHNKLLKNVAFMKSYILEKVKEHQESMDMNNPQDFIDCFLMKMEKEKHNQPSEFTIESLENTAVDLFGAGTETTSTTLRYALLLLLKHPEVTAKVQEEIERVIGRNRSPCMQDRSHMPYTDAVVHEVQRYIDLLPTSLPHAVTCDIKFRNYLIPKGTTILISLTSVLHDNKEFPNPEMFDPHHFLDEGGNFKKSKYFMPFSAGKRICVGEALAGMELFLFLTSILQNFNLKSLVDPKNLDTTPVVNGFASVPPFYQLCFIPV
# How it was run: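 Fluorescence readout of CYP2C9 activity (SF9-expressed human enzyme) at 0.75 h. The primary screen used 10 uM in duplicate, with concentration-response follow-up for actives; acetonitrile was the negative control.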
# [2] = target: human CYP4F12, CYP4F12 (gene 66002) (UniProt Q9HCS2); assay: NVS_ADME_hCYP4F12: NovaScreen (NVS) CYP450-related Enzyme Activity (ADME) Assay for human CYP4F12 (AID 2283111)
# human CYP4F12, CYP4F12 (gene 66002), sequence (Q9HCS2 whole entry, looked up): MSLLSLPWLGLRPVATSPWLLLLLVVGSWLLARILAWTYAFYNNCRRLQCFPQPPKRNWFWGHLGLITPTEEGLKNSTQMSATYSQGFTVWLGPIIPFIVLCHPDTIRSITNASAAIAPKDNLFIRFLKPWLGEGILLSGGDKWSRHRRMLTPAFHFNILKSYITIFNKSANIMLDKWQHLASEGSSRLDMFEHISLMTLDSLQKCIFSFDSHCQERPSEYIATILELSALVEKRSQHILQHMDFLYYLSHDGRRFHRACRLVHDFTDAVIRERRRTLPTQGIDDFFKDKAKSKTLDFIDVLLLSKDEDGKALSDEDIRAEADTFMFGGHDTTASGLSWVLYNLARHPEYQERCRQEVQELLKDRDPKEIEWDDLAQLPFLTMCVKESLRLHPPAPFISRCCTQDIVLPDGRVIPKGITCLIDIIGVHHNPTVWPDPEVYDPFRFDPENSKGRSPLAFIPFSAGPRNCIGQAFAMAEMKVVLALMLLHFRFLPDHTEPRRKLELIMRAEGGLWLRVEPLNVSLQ
# How it was run: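 Recombinant enzyme with a fluorescent substrate, signal read at 0.5 h post-dose; activity loss analysed relative to acetonitrile. Compounds first run in duplicate at 10 uM, with follow-up concentration-response testing of actives.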
# Caspase-1 (Homo sapiens) = Caspase-1 (Homo sapiens) (UniProt P29466); assay: NVS_ENZ_hCASP1: NovaScreen (NVS) Enzymatic Assay for human Caspase 1 (CASP1) (AID 2283132)
# Caspase-1 (Homo sapiens), sequence (P29466 whole entry, looked up): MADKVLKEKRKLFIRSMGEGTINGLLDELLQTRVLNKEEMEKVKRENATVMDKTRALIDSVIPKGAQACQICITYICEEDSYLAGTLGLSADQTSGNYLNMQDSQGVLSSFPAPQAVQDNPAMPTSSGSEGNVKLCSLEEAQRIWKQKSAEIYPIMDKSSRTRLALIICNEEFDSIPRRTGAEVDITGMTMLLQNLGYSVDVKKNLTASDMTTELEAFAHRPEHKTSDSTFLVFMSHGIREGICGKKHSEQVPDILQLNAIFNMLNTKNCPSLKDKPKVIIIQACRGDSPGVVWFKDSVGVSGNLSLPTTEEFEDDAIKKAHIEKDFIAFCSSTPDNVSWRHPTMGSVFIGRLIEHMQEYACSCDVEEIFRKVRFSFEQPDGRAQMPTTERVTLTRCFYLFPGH
# How it was run: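 Compounds were first tested in duplicate at 25 uM, with follow-up concentration series up to 50 uM. The bacterially expressed enzyme was read by fluorescence at 1 h post-dosing. Signal loss versus DMSO baseline indicates reduced enzyme activity.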
# [3] = target: human CYP2D6, CYP2D6 (gene 1565) (UniProt P10635); assay: NVS_ADME_hCYP2D6: NovaScreen (NVS) CYP450-related Enzyme Activity (ADME) Assay for human CYP2D6 (AID 2283107)
# human CYP2D6, CYP2D6 (gene 1565), sequence (P10635 whole entry, looked up): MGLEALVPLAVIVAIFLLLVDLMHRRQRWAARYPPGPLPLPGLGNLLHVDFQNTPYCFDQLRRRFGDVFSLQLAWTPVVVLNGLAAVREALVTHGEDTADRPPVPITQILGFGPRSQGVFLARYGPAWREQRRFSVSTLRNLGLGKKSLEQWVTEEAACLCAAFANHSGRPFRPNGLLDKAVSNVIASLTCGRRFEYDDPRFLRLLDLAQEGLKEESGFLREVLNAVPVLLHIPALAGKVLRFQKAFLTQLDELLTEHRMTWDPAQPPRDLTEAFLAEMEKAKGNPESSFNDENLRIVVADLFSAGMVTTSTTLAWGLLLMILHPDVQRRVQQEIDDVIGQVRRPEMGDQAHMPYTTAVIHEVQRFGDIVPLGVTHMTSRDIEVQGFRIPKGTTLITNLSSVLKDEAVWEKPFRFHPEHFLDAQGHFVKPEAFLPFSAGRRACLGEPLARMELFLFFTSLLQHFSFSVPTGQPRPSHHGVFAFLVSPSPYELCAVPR
# How it was run: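 Biochemical fluorescence assay, insect-cell-derived enzyme. Read at 1 h; inhibition taken from loss of signal against acetonitrile. Screened at 10 uM in duplicate, with concentration series for actives.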
# [4] = target: Cytochrome P450 3A4 (Homo sapiens) (UniProt P08684); assay: NVS_ADME_hCYP3A4: NovaScreen (NVS) CYP450-related Enzyme Activity (ADME) Assay for human CYP3A4 (AID 2283110)
# Cytochrome P450 3A4 (Homo sapiens), sequence (P08684 whole entry, looked up): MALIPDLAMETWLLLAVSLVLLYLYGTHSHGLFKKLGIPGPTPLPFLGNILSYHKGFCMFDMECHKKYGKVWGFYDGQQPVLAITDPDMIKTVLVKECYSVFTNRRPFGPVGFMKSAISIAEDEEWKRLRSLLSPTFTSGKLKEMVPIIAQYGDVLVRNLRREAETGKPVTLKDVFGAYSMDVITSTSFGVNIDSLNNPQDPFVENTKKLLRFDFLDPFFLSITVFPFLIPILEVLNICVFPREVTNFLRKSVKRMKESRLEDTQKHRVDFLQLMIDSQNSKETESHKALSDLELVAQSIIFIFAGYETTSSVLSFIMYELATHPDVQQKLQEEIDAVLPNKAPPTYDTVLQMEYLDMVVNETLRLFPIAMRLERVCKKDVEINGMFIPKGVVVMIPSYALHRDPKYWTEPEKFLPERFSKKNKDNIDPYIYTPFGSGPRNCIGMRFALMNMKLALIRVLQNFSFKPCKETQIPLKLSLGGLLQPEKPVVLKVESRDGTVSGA
# How it was run: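 Compounds screened in duplicate at 10 uM, with follow-up concentration-response for actives, against insect-cell-expressed recombinant enzyme. Activity read by fluorescence 0.33 h after dosing; loss of signal versus acetonitrile control indicates inhibition.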
# [5] = target: Cytochrome P450 2C19 (Homo sapiens) (UniProt P33261); assay: NVS_ADME_hCYP2C19: NovaScreen (NVS) CYP450-related Enzyme Activity (ADME) Assay for human CYP2C19 (AID 2283113);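 on AC50: potency for inhibition seen as loss of fluorescent signal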
# How it was run: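 Biochemical CYP2C19 inhibition screen: insect-cell recombinant protein plus fluorescent substrate, 1 h, fluorescence intensity. Acetonitrile defined baseline activity. Single 10 uM concentration in duplicate, with concentration-response follow-up for actives.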
# [6] = target: human Acetylcholinesterase (AChE), ACHE (gene 43) (UniProt P22303); assay: NVS_ENZ_hAChE: NovaScreen (NVS) Enzymatic Assay for human Acetylcholinesterase (AChE) (AID 2283129)
# human Acetylcholinesterase (AChE), ACHE (gene 43), sequence (P22303 whole entry, looked up): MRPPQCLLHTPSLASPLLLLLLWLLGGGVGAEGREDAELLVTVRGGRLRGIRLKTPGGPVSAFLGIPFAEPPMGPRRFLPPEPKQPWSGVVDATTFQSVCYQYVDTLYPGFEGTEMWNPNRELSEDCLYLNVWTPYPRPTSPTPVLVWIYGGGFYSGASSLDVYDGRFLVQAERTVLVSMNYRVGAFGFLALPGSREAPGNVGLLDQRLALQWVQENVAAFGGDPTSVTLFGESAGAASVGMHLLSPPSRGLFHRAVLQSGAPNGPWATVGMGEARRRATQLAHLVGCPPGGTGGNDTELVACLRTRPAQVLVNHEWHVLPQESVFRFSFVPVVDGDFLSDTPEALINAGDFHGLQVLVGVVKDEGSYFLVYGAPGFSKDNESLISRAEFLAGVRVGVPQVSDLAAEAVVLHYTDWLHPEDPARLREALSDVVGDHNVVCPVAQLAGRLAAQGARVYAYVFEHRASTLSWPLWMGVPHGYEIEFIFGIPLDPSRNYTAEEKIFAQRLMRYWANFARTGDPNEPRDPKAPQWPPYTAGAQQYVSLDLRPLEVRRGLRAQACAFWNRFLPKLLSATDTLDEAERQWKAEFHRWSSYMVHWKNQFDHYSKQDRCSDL
# Procedure: NVS_ENZ_hAChE is a biochemical, single-readout assay that uses extracted gene-proteins in a cell-free assay. Measurements were taken 0.33 hour after chemical dosing in a 96-well plate.NVS_ENZ_hAChE is one of one assay component(s) measured or calculated from the NVS_ENZ_hAChE assay. It is designed to make measurements of enzyme activity, a form of enzyme reporter, as detected with absorbance signals by Colorimetric technology.Data from the assay component NVS_ENZ_hAChE was analyzed into 1 assay endpoint. This assay endpoint, NVS_ENZ_hAChE, was analyzed in the positive analysis fitting direction relative to DMSO as the negative control and baseline of activity. Using a type of enzyme reporter, loss-of-signal activity can be used to understand changes in the enzymatic activity as they relate to the gene ACHE. Furthermore, this assay endpoint can be referred to as a primary readout, because this assay has produced multiple assay endpoints where this one serves a enzymatic activity function. To generalize the intended target to other relatable targets, this assay endpoint is annotated to the esterase intended target family, where the subfamily is acetylcholinesterase.
# Binding assays used specific radioligands (tritiated, iodinated) with non-radioactive competitive displacement ligands in agonist or antagonist protocols (as indicated) and various reference compounds and inhibitors to titrate specific binding to receptors and transporters. Most enzyme assays (CYPs, kinases, phosphatases, proteases, HDACs) used recombinant protein and specific substrates (fluorescence mostly, some colorimetric and radioactive) and inhibitors, followed by a biochemical separation of substrate and product. All assays for the biochemical HTS were initially run in duplicate at a single concentration (10 uM for CYP450 assays and 25 uM for all others). […] Each assay was run with positive and negative controls, and concurrent controls on every plate. The follow-up (secondary) screen tested active chemical-pairs in concentration series, as well as a few additional assays not tested in the primary screen, some selected negative inactives, and several cases re-run in the concentration series for confirmatory purposes.
# [7] = target: human Caspase 2 (CASP2), CASP2 (gene 835) (UniProt P42575); assay: NVS_ENZ_hCASP2: NovaScreen (NVS) Enzymatic Assay for human Caspase 2 (CASP2) (AID 2283135)
# human Caspase 2 (CASP2), CASP2 (gene 835), sequence (P42575 whole entry, looked up): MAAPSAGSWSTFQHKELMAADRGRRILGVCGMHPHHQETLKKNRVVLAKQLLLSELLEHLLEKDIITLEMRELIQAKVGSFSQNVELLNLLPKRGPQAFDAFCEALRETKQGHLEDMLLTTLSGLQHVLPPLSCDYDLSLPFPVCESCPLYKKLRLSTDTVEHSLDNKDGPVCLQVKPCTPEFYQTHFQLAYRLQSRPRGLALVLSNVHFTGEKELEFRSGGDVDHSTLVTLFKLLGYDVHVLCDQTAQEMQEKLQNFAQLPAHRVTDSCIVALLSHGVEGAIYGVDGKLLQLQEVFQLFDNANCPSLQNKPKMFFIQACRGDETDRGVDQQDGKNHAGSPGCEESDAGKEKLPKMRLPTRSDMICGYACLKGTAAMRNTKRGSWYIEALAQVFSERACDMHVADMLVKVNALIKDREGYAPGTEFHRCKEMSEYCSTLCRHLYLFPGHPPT
# Procedure: NVS_ENZ_hCASP2 is a biochemical, single-readout assay that uses extracted gene-proteins from E. coli in a cell-free assay. Measurements were taken 1 hour after chemical dosing in a 96-well plate.NVS_ENZ_hCASP2 is one of one assay component(s) measured or calculated from the NVS_ENZ_hCASP2 assay. It is designed to make measurements of enzyme activity, a form of enzyme reporter, as detected with fluorescence intensity signals by Fluorescence technology.Data from the assay component NVS_ENZ_hCASP2 was analyzed into 1 assay endpoint. This assay endpoint, NVS_ENZ_hCASP2, was analyzed in the positive analysis fitting direction relative to DMSO as the negative control and baseline of activity. Using a type of enzyme reporter, loss-of-signal activity can be used to understand changes in the enzymatic activity as they relate to the gene CASP2. Furthermore, this assay endpoint can be referred to as a primary readout, because this assay has produced multiple assay endpoints where this one serves a enzymatic activity function. To generalize the intended target to other relatable targets, this assay endpoint is annotated to the protease intended target family, where the subfamily is cysteine protease.
# Binding assays used specific radioligands (tritiated, iodinated) with non-radioactive competitive displacement ligands in agonist or antagonist protocols (as indicated) and various reference compounds and inhibitors to titrate specific binding to receptors and transporters. Most enzyme assays (CYPs, kinases, phosphatases, proteases, HDACs) used recombinant protein and specific substrates (fluorescence mostly, some colorimetric and radioactive) and inhibitors, followed by a biochemical separation of substrate and product. All assays for the biochemical HTS were initially run in duplicate at a single concentration (10 uM for CYP450 assays and 25 uM for all others). […]
# [8] = target: human AMP-activated Protein Kinase, alpha 1 (AMPKa1), PRKAA1 (gene 5562) (UniProt Q13131); assay: NVS_ENZ_hAMPKa1: NovaScreen (NVS) Enzymatic Assay for human AMP-activated Protein Kinase, alpha 1 (AMPKa1) (AID 2283130)
# human AMP-activated Protein Kinase, alpha 1 (AMPKa1), PRKAA1 (gene 5562), sequence (Q13131 whole entry, looked up): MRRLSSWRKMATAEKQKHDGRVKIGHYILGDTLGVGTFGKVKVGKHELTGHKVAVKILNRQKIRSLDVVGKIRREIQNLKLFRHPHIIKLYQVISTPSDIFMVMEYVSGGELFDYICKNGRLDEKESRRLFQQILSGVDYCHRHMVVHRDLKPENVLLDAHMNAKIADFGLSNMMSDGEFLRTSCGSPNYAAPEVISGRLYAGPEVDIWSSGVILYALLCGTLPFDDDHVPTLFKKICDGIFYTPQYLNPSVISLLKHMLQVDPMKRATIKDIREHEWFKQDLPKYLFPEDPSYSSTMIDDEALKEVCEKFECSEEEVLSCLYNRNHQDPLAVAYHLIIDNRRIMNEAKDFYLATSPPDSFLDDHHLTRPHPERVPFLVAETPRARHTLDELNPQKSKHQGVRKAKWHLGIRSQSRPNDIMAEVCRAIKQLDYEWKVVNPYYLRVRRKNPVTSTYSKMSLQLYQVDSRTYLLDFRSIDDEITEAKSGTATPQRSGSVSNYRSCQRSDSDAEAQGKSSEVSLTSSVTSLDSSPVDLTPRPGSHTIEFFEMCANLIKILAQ
# How it was run: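 Compounds were screened in duplicate at 25 uM, and those reaching ~30% inhibition were titrated up to 50 uM. The enzyme was recombinant human AMPKα1, and kinase turnover was read by fluorescence/mobility shift 1 h post-dosing as loss of signal versus DMSO.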
# [9] = target: human Acid Phosphatase 1 (ACP1), ACP1 (gene 52) (UniProt P24666); assay: NVS_ENZ_hACP1: NovaScreen (NVS) Enzymatic Assay for human Acid Phosphatase 1 (ACP1) (AID 2283136)
# human Acid Phosphatase 1 (ACP1), ACP1 (gene 52), sequence (P24666 whole entry, looked up): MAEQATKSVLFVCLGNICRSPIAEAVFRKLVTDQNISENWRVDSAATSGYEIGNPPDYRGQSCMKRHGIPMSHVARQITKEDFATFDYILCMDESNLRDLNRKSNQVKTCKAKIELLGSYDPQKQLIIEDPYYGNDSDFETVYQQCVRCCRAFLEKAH
# How it was run: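 Cell-free fluorescence read-out of phosphatase activity, substrate and product separated by mobility shift, taken 1.5 h after compound addition; protein produced in Sf9. Single 25 uM duplicate screen, followed by concentration series for actives, scored as signal loss relative to DMSO.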
smiles,measurement,setting,value
CS(=O)(=O)NC(=O)c1cc(Oc2ccc(C(F)(F)F)cc2Cl)ccc1[N+](=O)[O-],AC50,[1],6.1 µM (active)
CCOc1cccc(C2(N3CCN(c4ccccc4)CC3)CCC(C)CC2)c1 (centres undefined),AC50,[2],4.36 µM (active)
CN(C)[C@@H]1C(=O)C(C(N)=O)=C(O)[C@@]2(O)C(=O)C3=C(O)c4c(O)cccc4[C@@](C)(O)[C@H]3C[C@@H]12,outcome,Caspase-1 (Homo sapiens),inactive
Nc1ccc(Oc2ccc(N)cc2)cc1,outcome,[3],inactive
same,AC50,[4],7.04 µM (active)
same,outcome,[5],inactive
CCCCCCCCOC(=O)c1ccc(C(=O)OCCCCCCCC)c(C(=O)OCCCCCCCC)c1,outcome,[6],inactive
same,outcome,[7],inactive
Oc1ccc2ccc3cccc4ccc1c2c34,AC50,[1],2.53 µM (active)
same,AC50,[4],6.74 µM (active)
same,AC50,[6],7.92 µM (active)
same,AC50,[8],6.02 µM (active)
CCC[CH2][Sn]([Cl])([CH2]CCC)[CH2]CCC,outcome,[6],inactive
Clc1ccc(C(c2ccc(Cl)cc2)C(Cl)Cl)cc1,AC50,[5],4.79 µM (active)
CC(C)(O)c1cnn2c(-c3ccc(F)c(-c4c(F)cccc4C#N)c3)cnc2n1,AC50,[1],2.24 µM (active)
Clc1ccccc1Cl,AC50,[2],1.91 µM (active)
O=C(Nc1ccccc1)c1ccccc1I,outcome,[4],inactive
same,AC50,[5],4.95 µM (active)
Nc1ccc([N+](=O)[O-])cc1,AC50,[5],6.15 µM (active)
CC(C)(C)C(O)(CCc1ccc(Cl)cc1)Cn1cncn1 (centres undefined),AC50,[1],6 µM (active)
same,AC50,[4],5.27 µM (active)
same,AC50,[5],0.698 µM (active)
CCNS(=O)(=O)C(F)(F)C(F)(F)C(F)(F)C(F)(F)C(F)(F)C(F)(F)C(F)(F)C(F)(F)F,AC50,[1],0.226 µM (active)
same,AC50,[5],9.65 µM (active)
same,outcome,[8],inactive
same,outcome,[9],inactive
N#CC(Br)(Br)C(N)=O,outcome,[4],inactive
Nc1ccc(Cl)cc1N,outcome,[5],inactive
O=C(N[C@H](c1ccccc1)[C@@H]1CN2CCC1CC2)c1c(Cl)ccc(C(F)(F)F)c1Cl,AC50,[3],3.5 µM (active)
same,outcome,[4],inactive
CCCCCCCCn1sccc1=O,AC50,[3],7.91 µM (active)
same,AC50,[1],7.51 µM (active)
same,AC50,[4],8.75 µM (active)
same,AC50,[5],6.04 µM (active)
Nc1ccc(Cc2ccc(N)cc2)cc1,AC50,[5],14.4 µM (active)
[Cl-].[Cl-].[Hg+2],AC50,[3],3.44 µM (active)
same,AC50,[1],3.68 µM (active)
same,AC50,[4],0.975 µM (active)
same,AC50,[5],0.812 µM (active)
same,outcome,[7],inactive
O=C(Oc1ccc(Br)cc1)N1CCN2CCC1CC2,outcome,[8],inactive
CCCCOC(=O)c1ccccc1C(=O)OCc1ccccc1,AC50,[5],2.72 µM (active)
Cc1cc(N=Nc2ccccc2C)ccc1N,AC50,[1],4.5 µM (active)
same,AC50,[5],2.69 µM (active)
Oc1ccccc1Cl,outcome,[8],inactive
ClCCOCCCl,AC50,[1],15 µM (active)
CCCCC(CC)COC(=O)c1ccc(C(=O)OCC(CC)CCCC)c(C(=O)OCC(CC)CCCC)c1 (centres undefined),outcome,[6],inactive
same,outcome,[8],inactive
CNC(=O)Oc1cccc2c1OC(C)(C)C2,AC50,[6],0.497 µM (active)
CCCCCOC(=O)c1ccccc1C(=O)OCCCCC,outcome,[6],inactive
Nc1ccc(N=Nc2ccccc2)cc1,outcome,[3],inactive
same,AC50,[1],7.26 µM (active)
same,outcome,[2],inactive
same,AC50,[5],6.47 µM (active)
COP(=S)(OC)SCN1C(=O)c2ccccc2C1=O,AC50,[3],6.97 µM (active)
same,AC50,[1],4.74 µM (active)
same,AC50,[5],0.593 µM (active)
CCC12COCN1COC2,AC50,[1],3.73 µM (active)
Cc1ccc([N+](=O)[O-])cc1,outcome,[2],inactive
O=[N+]([O-])C(Br)(CO)CO,outcome,[3],inactive
same,AC50,[1],3.26 µM (active)
same,outcome,[4],inactive
same,AC50,[5],1.93 µM (active)
same,AC50,[6],29.5 µM (active)
Cc1ccc(N=C=O)cc1N=C=O,AC50,[6],8.65 µM (active)
same,AC50,Caspase-1 (Homo sapiens),25 µM (active)
same,outcome,[7],inactive
C[C@]12C=CC3=C4CCC(=O)C=C4CC[C@H]3[C@@H]1CC[C@@H]2O,AC50,[5],5.75 µM (active)
OCCOCCO,outcome,[4],inactive
CCOC(=O)[C@]1(c2ccccc2)Oc2ccccc2[C@@H]1N,AC50,[3],1.3 µM (active)
same,AC50,[1],5.79 µM (active)
same,AC50,[4],6.56 µM (active)
same,AC50,[5],2.09 µM (active)
same,AC50,[6],24.3 µM (active)
CCN(CC)N=O,AC50,[2],6.21 µM (active)
same,outcome,[8],inactive
same,outcome,[9],inactive
CO[C@@H]1[C@H](OC(=O)NC(=O)CCl)CC[C@]2(CO2)[C@H]1[C@@]1(C)O[C@@H]1CC=C(C)C,AC50,[4],2.38 µM (active)
same,AC50,[5],2.21 µM (active)
